# Measured values as given in PubChem BioAssay (NCATS).
# Results filed as inconclusive are left out. Activity calls are given as the source filed them. The call rests on the fitted dose curve; in most records, active means well fitted inhibition curve with a large enough effect; inconclusive means small, poorly fitted or top-dose-only effect; inactive means flat fitted curve, though single readings scatter.
# Experiment: High Content Imaging Cell-Based qHTS for Inhibitors of the mTORC1 Signaling Pathway in MEF (Tsc2-/-, p53-/-) Cells (AID 2666);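 further: percent of cells scored positive for phospho-rpS6 Ser235/236 immunostaining by imaging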
# Conditions: at 38.3 µM (top of the series)
# Source text: NIH Molecular Libraries Probe Production Centers Network [MLPCN]
# NIH Chemical Genomics Center [NCGC]
# Assay Submitter (PI): Blenis, John; Hoffman, Greg; Harvard University
# NCGC Assay Overview: Thee mammalian target of rapamycin (mTOR) is an intracellular serine/threonine kinase Aberrant regulation of mTOR signaling plays a causative role in a number of human diseases, including cancer, benign tumors such as lymphangioleiomyomatosis (LAM) and Tuberous Sclerosis Complex (TSC), and metabolic diseases such as diabetes and obesity. This project aims to identify inhibitors of ribosomal protein S6 (rpS6) phosphorylation. The phosphorylation of rpS6 is a key event downstream of mTOR activation. The assay uses a phospho-specific antibody of phospho-rpS6 to detect inhibitors of mTOR activation. Mutations in the Tsc1 and Tsc2 genes are the underlying genetic lesions responsible for TSC, causing constitutive activation of the mTORC1 pathway and leading to profound effects on cell metabolism. Aberrant metabolism in cancer has recently received significant attention as a target to develop therapeutic agents in the treatment of cancer1. As Tsc2-/- cells have lost the ability to respond to energy and growth factor deprivation, these cells are unable to properly down regulate cellular biosynthetic processes in response to metabolic stress, and are thus extremely sensitive to glucose deprivation-induced death.2 A central goal of this project is to explore the unique cell survival and metabolic properties of cells with Tsc1 or Tsc2 by screening for compounds that selectively target the Tsc2-/- MEFs by screening both Tsc2-/- and WT MEF cell lines. We hope to better understand these aspects of TSC physiology in order to exploit them for therapeutic benefit.
# NCGC IN Cell Assay Protocol:
# For quantitative high throughput analysis of mTORC1 signaling, we developed a cell-based assay for immuno-fluorescence based detection of rpS6 phosphorylation on the Acumen Explorer that will be used a platform for the primary small molecule screen. Mouse embryonic fibroblasts (MEFs) are cultured in 1536-well plates using DMEM + 10% FBS. Twenty-four hrs after plating, test compounds (solubilized in DMSO) are delivered and incubated with the cells for 24 hrs at 37 degree Celsius. Following the incubation, media with compound is aspirated and the cells are fixed in 4% paraformaldehyde (PFA) containing PBS + 0.2% TX-100. Next, PFA is aspirated, cells are washed two times with PBS plus 0.2% TX-100 and the cells are blocked for 1 hr at room temperature (blocking buffer: LiCOR Blocking Buffer plus 0.2% TX-100). This is followed by aspiration and staining with Alexa-488 conjugated-phospho-rpS6 Ser235/236 antibody for 2 hours at room temperature (Cell Signaling Technology # 4803, 1:50 dilution in blocking buffer). Cells are washed two times with PBS plus 0.2% TX-100, and stained with 10 uM propidium iodide (PI) for 20-25 minutes for cell number measurement (1:500 dilution of Hoescht staining is also added for IN Cell imaging). Active wells which are selected (based on Acumen results) are imaged on the IN Cell 1000 (GE Healthcare) using the D360/40X and HQ480/40X excitation filters for the Hoechst and Alexa-488 cytoplasmic stains, respectively. The fluorescence emission filters used were HQ460/40M and HQ535/50M for the Hoechst and Alexa-488 cytoplasmic stains, respectively. The normalized phospho-S6 staining is calculated as the ratio of […] for the single concentration rapamycin control ([…] nM) and DMSO columns. […] Inhibition of the pathway is defined based on the normalized phospho-S6 intensity in rapamycin treated cells. Each treatment is reported as the % positive cells in the well, where thresholds are defined by selecting wells with the highest and lowest signal and differentiating between the % non-active and % active populations. […]
row,SMILES,outcome
1,N[C@H](CO)C(=O)O,inactive
2,C[C@]12CC[C@@H]3c4ccc(O)cc4CC[C@H]3[C@@H]1CC[C@@H]2O,inactive
3,CNCCC(Oc1ccccc1C)c1ccccc1 (configuration not stated),inactive
4,COc1cc(NS(C)(=O)=O)ccc1Nc1c2ccccc2nc2ccccc12,inactive
5,COc1cc2c(cc1O)CC[C@@H]1[C@@H]2CC[C@]2(C)[C@@H](O)CC[C@@H]12,inactive
6,C[C@@H]1C(=O)NC2=Nc3cccc(Cl)c3CN21,inactive
7,CN1C2CCC1CC(OC(=O)c1c[nH]c3ccccc13)C2 (configuration not stated),inactive
8,N[C@@H](Cc1cnc[nH]1)C(=O)O,inactive
9,CC(C)C[C@H]1C(=O)N2CCC[C@H]2[C@]2(O)O[C@](NC(=O)[C@@H]3C=C4c5cccc6[nH]c(Br)c(c56)C[C@H]4N(C)C3)(C(C)C)C(=O)N12,inactive
10,C[N+]1(CCCCC[N+]2(C)CCCC2)CCCC1,inactive
11,CC1(C)CCC(NC(=O)[C@@H](N)CCC(=O)O)CC1,inactive
12,O=C1CCC(c2ccc(-n3ccnc3)cc2)=NN1,inactive
13,CCCn1c(=O)[nH]c(=O)c2[nH]cnc21,inactive
14,CC(C)COC(=O)OCN1C(=O)CN(CCN2CC(=O)N(COC(=O)OCC(C)C)C(=O)C2)CC1=O,inactive
15,O=C(O)c1cc2cc(Cc3cccnc3)ccc2o1,inactive
16,CC(=O)O[C@H]1C[C@@H]2CC[C@@H]3[C@H](CC[C@@]4(C)[C@H]3C[C@H]([N+]3(C)CCCCC3)[C@@H]4OC(C)=O)[C@@]2(C)C[C@@H]1[N+]1(C)CCCCC1,inactive
17,COC(=O)[C@H]1[C@H]2C[C@H]3c4[nH]c5ccccc5c4CCN3C[C@H]2CC[C@@H]1O,inactive
18,CCCC1O[C@@H]2C[C@H]3[C@@H]4CCC5=CC(=O)C=C[C@]5(C)[C@H]4[C@@H](O)C[C@]3(C)[C@]2(C(=O)CO)O1 (some centres not stated),inactive
19,CCC(NC(C)C)C(O)c1ccc(O)c(O)c1 (configuration not stated),inactive
20,CC(CCc1ccccc1)NCC(O)c1ccc(O)c(C(N)=O)c1 (configuration not stated),inactive
21,CC[C@H](C)C(=O)O[C@H]1CCC=C2C=C[C@H](C)[C@H](CC[C@@H]3C[C@@H](O)CC(=O)O3)[C@H]21,inactive
22,Nc1cc(Cl)c(NC2=NCCN2)c(Cl)c1,inactive
